In all, about 5,500 compounds went through this assay and about 2,000 (36%) were called active. Another 18% or so got no clear call; they are omitted. Cut-off read from the data, not from the text of the source: active = normalized growth mostly below about 0.91 (no sharp cut-off); inconclusive = no clear call, values can overlap the other calls; inactive = mostly above about 0.92. Some of the results follow.
Test: chemical genetic growth profiling, strain panel (AID 1159580);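 note: tested at 20 µM; growth read once vehicle control cultures reached saturation at 30 °C; 1 = growth at the plate median or of vehicle wells; lower values mean less growth of the strain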
Settings: growth OD
[1] = S. cerevisiae deletion strains, locus YAL013W, strain DEP1, stronger effect = lower value
[2] = S. cerevisiae deletion strains, locus YBR229C, strain ROT2, stronger effect = lower value
[3] = S. cerevisiae deletion strains, locus YDL101C, strain DUN1, stronger effect = lower value
[4] = S. cerevisiae deletion strains, locus YDR150W, strain NUM1, stronger effect = lower value
[5] = S. cerevisiae deletion strains, locus YEL061C, strain CIN8, stronger effect = lower value
[6] = S. cerevisiae deletion strains, locus YGR078C, strain PAC10, stronger effect = lower value
[7] = S. cerevisiae deletion strains, locus YGR229C, strain SMI1, stronger effect = lower value
[8] = S. cerevisiae deletion strains, locus YHR030C, strain SLT2, stronger effect = lower value
[9] = S. cerevisiae deletion strains, locus YJR043C, strain POL32, stronger effect = lower value
[10] = S. cerevisiae deletion strains, locus YJR075W, strain HOC1, stronger effect = lower value
[11] = S. cerevisiae deletion strains, locus YLR039C, strain RIC1, stronger effect = lower value
[12] = S. cerevisiae deletion strains, locus YLR262C, strain YPT6, stronger effect = lower value
[13] = S. cerevisiae deletion strains, locus YMR263W, strain SAP30, stronger effect = lower value
[14] = S. cerevisiae deletion strains, locus YMR307W, strain GAS1, stronger effect = lower value
[15] = S. cerevisiae deletion strains, locus YNL128W, strain TEP1, stronger effect = lower value
[16] = S. cerevisiae deletion strains, locus YNL153C, strain GIM3, stronger effect = lower value
[17] = S. cerevisiae deletion strains, locus YNL322C, strain KRE1, stronger effect = lower value
[18] = S. cerevisiae deletion strains, locus YPL055C, strain LGE1, stronger effect = lower value
[19] = S. cerevisiae deletion strains, locus YPL241C, strain CIN2, stronger effect = lower value
[20] = S. cerevisiae deletion strains, locus YAL040C, strain CLN3, stronger effect = lower value
[21] = S. cerevisiae deletion strains, locus YCL061C, strain MRC1 (second series), stronger effect = lower value
[22] = S. cerevisiae deletion strains, locus YDR363W, strain ESC2, stronger effect = lower value
[23] = S. cerevisiae deletion strains, locus YER002W, strain NOP16, stronger effect = lower value
[24] = S. cerevisiae deletion strains, locus YNL175C, strain NOP13, stronger effect = lower value
[25] = S. cerevisiae deletion strains, locus YNL197C, strain WHI3, stronger effect = lower value
[26] = S. cerevisiae deletion strains, locus YNL224C, strain SQS1, stronger effect = lower value
[27] = S. cerevisiae deletion strains, locus YOR083W, strain WHI5 (second series), stronger effect = lower value

Measured: normalized growth

CC(=O)C1CCC2C3CC(=O)C4=CC(=O)CCC4(C)C3CCC12C (configuration not stated)
inactive: [1] 0.971 | S. cerevisiae deletion strains, locus YBR021W, strain FUR4, stronger effect = lower value 0.995 | [2] 0.955 | S. cerevisiae deletion strains, locus YCL029C, strain bik1, stronger effect = lower value 0.972 | S. cerevisiae deletion strains, locus YDL035C, strain GPR1, stronger effect = lower value 0.971 | S. cerevisiae deletion strains, locus YDL074C, strain BRE1, stronger effect = lower value 0.875 | [3] 0.935 | S. cerevisiae deletion strains, locus YDL134C, strain PPH21, stronger effect = lower value 0.976 | S. cerevisiae deletion strains, locus YDL185W, strain tfp1, stronger effect = lower value 0.946 | S. cerevisiae deletion strains, locus YDL192W, strain arf1, stronger effect = lower value 0.982 | S. cerevisiae deletion strains, locus YDR101C, strain arx1, stronger effect = lower value 0.99 | [4] 0.95 | S. cerevisiae deletion strains, locus YDR162C, strain NBP2, stronger effect = lower value 0.866 | S. cerevisiae deletion strains, locus YDR318W, strain mcm21, stronger effect = lower value 0.996 | S. cerevisiae deletion strains, locus YDR388W, stronger effect = lower value 0.983 | S. cerevisiae deletion strains, locus YDR502C, strain sam2, stronger effect = lower value 0.95 | [5] 0.981 | S. cerevisiae deletion strains, locus YER110C, stronger effect = lower value 0.971 | S. cerevisiae deletion strains, locus YER155C, strain BEM2, stronger effect = lower value 1 | S. cerevisiae deletion strains, locus YER167W, strain BCK2, stronger effect = lower value 0.995 | S. cerevisiae deletion strains, locus YGL078C, strain dbp3, stronger effect = lower value 0.979 | S. cerevisiae deletion strains, locus YGL086W, strain mad1, stronger effect = lower value 1.01 | S. cerevisiae deletion strains, locus YGL248W, strain PDE1, stronger effect = lower value 0.967 | [6] 0.928 | S. cerevisiae deletion strains, locus YGR135W, strain pre9, stronger effect = lower value 0.926 | [7] 1.03 | S. cerevisiae deletion strains, locus YGR252W, strain gcn5, stronger effect = lower value 1.02 | [8] 0.995 | S. cerevisiae deletion strains, locus YHR079C, strain IRE1 (second series), stronger effect = lower value 0.984 | S. cerevisiae deletion strains, locus YHR094C, strain hxt1, stronger effect = lower value 0.982 | S. cerevisiae deletion strains, locus YHR129C, strain ARP1, stronger effect = lower value 0.985 | S. cerevisiae deletion strains, locus YHR200W, strain rpn10, stronger effect = lower value 0.982 | S. cerevisiae deletion strains, locus YIL066C, strain RNR3, stronger effect = lower value 0.948 | S. cerevisiae deletion strains, locus YIL073C, strain SPO22, stronger effect = lower value 0.99 | S. cerevisiae deletion strains, locus YIL125W, strain kgd1, stronger effect = lower value 0.983 | S. cerevisiae deletion strains, locus YIR030C, strain dcg1, stronger effect = lower value 0.982 | S. cerevisiae deletion strains, locus YJL095W, strain BCK1, stronger effect = lower value 0.965 | S. cerevisiae deletion strains, locus YJL134W, strain LCB3, stronger effect = lower value 0.975 | S. cerevisiae deletion strains, locus YJL168C, strain set2, stronger effect = lower value 0.978 | S. cerevisiae deletion strains, locus YJL187C, strain SWE1 (second series), stronger effect = lower value 0.931 | [9] 1.01 | [10] 0.953 | S. cerevisiae deletion strains, locus YKL009W, strain mrt4, stronger effect = lower value 0.968 | S. cerevisiae deletion strains, locus YKL068W, stronger effect = lower value 0.982 | S. cerevisiae deletion strains, locus YKL085W, strain MDH1 (second series), stronger effect = lower value 0.943 | S. cerevisiae deletion strains, locus YKL085W, strain MDH1, stronger effect = lower value 0.943 | S. cerevisiae deletion strains, locus YKL190W, strain CNB1, stronger effect = lower value 0.964 | S. cerevisiae deletion strains, locus YKR001C, strain vps1, stronger effect = lower value 0.971 | [11] 0.735 | S. cerevisiae deletion strains, locus YLR058C, strain SHM2, stronger effect = lower value 0.971 | S. cerevisiae deletion strains, locus YLR102C, strain apc9, stronger effect = lower value 0.971 | [12] 0.749 | S. cerevisiae deletion strains, locus YLR268W, strain sec22, stronger effect = lower value 0.928 | S. cerevisiae deletion strains, locus YLR330W, strain CHS5, stronger effect = lower value 0.989 | S. cerevisiae deletion strains, locus YLR342W, strain FKS1 (second series), stronger effect = lower value 1.01 | S. cerevisiae deletion strains, locus YLR371W, strain rom2, stronger effect = lower value 0.986 | S. cerevisiae deletion strains, locus YLR418C, strain cdc73, stronger effect = lower value 0.862 | S. cerevisiae deletion strains, locus YML016C, strain PPZ1, stronger effect = lower value 0.979 | S. cerevisiae deletion strains, locus YML032C, strain rad52, stronger effect = lower value 1.01 | S. cerevisiae deletion strains, locus YML124C, strain tub3, stronger effect = lower value 0.998 | S. cerevisiae deletion strains, locus YMR078C, strain ctf18, stronger effect = lower value 0.968 | S. cerevisiae deletion strains, locus YMR223W, strain ubp8, stronger effect = lower value 1 | [13] 0.936 | [14] 1.01 | S. cerevisiae deletion strains, locus YNL067W, strain RPL9B, stronger effect = lower value 0.936 | [15] 0.924 | [16] 0.922 | S. cerevisiae deletion strains, locus YNL233W, strain BNI4, stronger effect = lower value 0.972 | S. cerevisiae deletion strains, locus YNL250W, strain rad50, stronger effect = lower value 0.948 | S. cerevisiae deletion strains, locus YNL271C, strain bni1, stronger effect = lower value 0.983 | S. cerevisiae deletion strains, locus YNL298W, strain CLA4, stronger effect = lower value 0.968 | S. cerevisiae deletion strains, locus YNL307C, strain MCK1, stronger effect = lower value 0.971 | [17] 0.977 | S. cerevisiae deletion strains, locus YNR052C, strain pop2, stronger effect = lower value 0.989 | S. cerevisiae deletion strains, locus YOL006C, strain TOP1, stronger effect = lower value 0.846 | S. cerevisiae deletion strains, locus YOL012C, strain htz1 0.923 | S. cerevisiae deletion strains, locus YOL147C, strain pex11, stronger effect = lower value 0.99 | S. cerevisiae deletion strains, locus YOR061W, strain CKA2, stronger effect = lower value 0.942 | S. cerevisiae deletion strains, locus YOR069W, strain VPS5, stronger effect = lower value 0.975 | S. cerevisiae deletion strains, locus YOR136W, strain idh2, stronger effect = lower value 0.984 | S. cerevisiae deletion strains, locus YOR144C, strain elg1, stronger effect = lower value 0.988 | S. cerevisiae deletion strains, locus YOR184W, strain ser1, stronger effect = lower value 0.959 | S. cerevisiae deletion strains, locus YOR316C, strain cot1, stronger effect = lower value 0.968 | [18] 0.852 | [19] 0.974 | S. cerevisiae deletion strains, locus YPR119W, strain clb2, stronger effect = lower value 0.99 | S. cerevisiae deletion strains, locus YPR141C, strain kar3, stronger effect = lower value 0.957 | S. cerevisiae deletion strains, locus YPR163C, strain tif3, stronger effect = lower value 0.967 | S. cerevisiae deletion strains, locus YPR167C, strain met16, stronger effect = lower value 0.979 | S. cerevisiae deletion strains, strain wtn01, stronger effect = lower value 0.951 | S. cerevisiae strains, strain wild type, stronger effect = lower value 0.972

CC12CCC3C(CCC4=CC(=O)CCC43CO)C1CCC2OC(=O)c1ccccc1 (configuration not stated)
inactive: [1] 0.994 | [2] 1.01 | S. cerevisiae deletion strains, locus YCL061C, strain MRC1, stronger effect = lower value 0.999 | [3] 1.01 | [4] 0.993 | [5] 1 | [6] 1.01 | [8] 0.946 | S. cerevisiae deletion strains, locus YHR087W, strain rtc3, stronger effect = lower value 1.01 | S. cerevisiae deletion strains, locus YJL187C, strain SWE1, stronger effect = lower value 1.02 | [9] 0.996 | [10] 1.02 | [11] 0.978 | S. cerevisiae deletion strains, locus YLR058C, strain SHM2 (second series), stronger effect = lower value 1 | S. cerevisiae deletion strains, locus YLR085C, strain ARP6, stronger effect = lower value 1 | [12] 0.956 | S. cerevisiae deletion strains, locus YML094W, strain GIM5, stronger effect = lower value 1 | S. cerevisiae deletion strains, locus YMR219W, strain ESC1, stronger effect = lower value 1.01 | [13] 0.991 | [16] 1.01 | S. cerevisiae deletion strains, locus YNL298W, strain CLA4 (second series), stronger effect = lower value 1.05 | [17] 1.02 | S. cerevisiae deletion strains, locus YNR030W, strain Alg12, stronger effect = lower value 0.986 | [18] 1.02 | [19] 1.02 | S. cerevisiae deletion strains, locus YPR135W, strain CTF4, stronger effect = lower value 0.923

C/C=C1\C(=O)CC2C3CCC4=CC(=O)CC[C@]4(C)C3CC[C@]12C (some centres not stated)
inactive: [1] 0.978 | [20] 0.975 | [21] 1 | [22] 0.996 | [23] 0.974 | [6] 0.924 | [14] 1.01 | [15] 0.938 | [24] 0.956 | [25] 0.978 | [26] 0.99 | [17] 1.01 | [18] 0.992
active: [16] 0.774 | [27] 0.743

CC(=O)[C@H]1CC[C@H]2[C@@H]3CCC4=CC(=O)CC[C@]4(C)[C@H]3CC[C@]12C
active: [7] 1.17 [resistant]
inactive: [1] 0.994 | [20] 0.992 | [21] 1 | [22] 1.01 | [23] 0.973 | [6] 0.998 | [10] 0.99 | [14] 0.979 | [24] 0.991 | [25] 0.986 | [26] 0.992 | [27] 1.01 | [18] 0.99 | [19] 0.995
